The values that follow come from PubChem BioAssay (EPA / NIEHS).

The source made the active and inactive calls. How the source made its calls: active means hit-call score of the fitted dose curve at least 0.9, where 1 is the maximum; inactive means score below 0.9.

Test [1] can be described thus: ATG_CRE_CIS: Attagene CIS-FACTORIAL HepG2 Assay for human cAMP Responsive Element (CRE) binding protein 3 (AID 2282926). The settings on record: HepG2 CRE cis-reporter, Attagene multiplexed mRNA; actives raise or lower the signal. In outline:
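We dosed HepG2 cells bearing multiple cis-promoter reporter units for 24 h and measured reporter mRNA by RT-PCR with capillary electrophoresis detection. Bidirectional concentration-response fitting used DMSO as negative control.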

In test [2] the target is CCAAT/enhancer-binding protein beta (Homo sapiens) (UniProt P17676). The test is described as follows: ATG_C_EBP_CIS: Attagene CIS-FACTORIAL HepG2 Assay for human CCAAT/Enhancer Binding Protein (C/EBP) beta (AID 2282927). Particulars: HepG2 Attagene cis-factorial transcription factor reporter; actives raise or lower the signal. The essentials:
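Endogenous transcription factor activity in human liver HepG2 cells is inferred from induction of a CEBPB-linked reporter mRNA. Exposure lasts 24 h; activity is fitted in both directions relative to DMSO.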

Test [3] can be described thus: ATG_CMV_CIS: Attagene CIS-FACTORIAL HepG2 Assay for human CMV (Internal Marker) (AID 2282928).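 Further: endpoint acts as a background internal control marker rather than a target.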 Particulars: HepG2 CMV promoter reporter, transcription factor profiling; actives raise or lower the signal. In outline: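 After transient transfection of HepG2 with reporter transcription units driven by cis-regulatory promoters, cells receive test chemical for 24 h. Labeled reporter amplicons, digested with HpaI, are sized and quantified by capillary electrophoresis against DMSO.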

For test [4], the target named is Aryl hydrocarbon receptor (Homo sapiens) (UniProt P35869). Briefly: ATG_Ahr_CIS: Attagene CIS-FACTORIAL HepG2 Assay for human Aryl Hydrocarbon Receptor (Ahr) (AID 2282930). The settings on record: HepG2 AhR cis-factorial reporter transcription; actives raise or lower the signal. In outline: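 Transient MRTU transfection of HepG2 → 24 h compound exposure → total RNA, oligo(dT) RT → PCR, 6-FAM extension, HpaI cut → CE fluorescence. DMSO = baseline; bidirectional curve fit.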

Test [5] in a line: ATG_AP_1_CIS: Attagene CIS-FACTORIAL HepG2 Assay for human Activator Protein 1 (AP-1) (AID 2282931). The settings on record: HepG2 Attagene cis-factorial AP-1 reporter mRNA; actives raise or lower the signal. In outline:
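HepG2 cells transiently transfected with cis-element-driven reporter transcription units, dosed for 24 hours. Reporter mRNA measured by RT-PCR, 6-FAM labelling, HpaI digestion and capillary electrophoresis. Bidirectional fitting against DMSO baseline.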

Test [6] can be described thus: ATG_AP_2_CIS: Attagene CIS-FACTORIAL HepG2 Assay for human Activator Protein 2 (AP-2) (AID 2282932). Particulars: HepG2 AP-2 cis-reporter, Attagene transcription factor profiling; actives raise or lower the signal. In outline: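 Step one: transient transfection of HepG2 with reporter transcription units. Step two: 24 h chemical exposure. Step three: RNA extraction, RT-PCR, labelled fragment analysis by capillary electrophoresis; DMSO serves as baseline.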

Test [7] in a line: ATG_BRE_CIS: Attagene CIS-FACTORIAL HepG2 Assay for human Bone Morphogenetic Protein (BMP) Response Element (BRE) (AID 2282933). The settings on record: HepG2 BMP response element reporter, Attagene transcription factor profiling; actives raise or lower the signal. The essentials: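 After a 24 h chemical treatment, transiently transfected HepG2 cells were lysed for RNA; reporter transcripts were quantified by fluorescent RT-PCR and capillary electrophoresis, normalised to DMSO.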

In test [8] the target is Retinoic acid receptor alpha (Homo sapiens) (UniProt P10276). Briefly: ATG_DR5_RAR_CIS: Attagene CIS-FACTORIAL HepG2 Assay for human Retinoic Acid Receptor Alpha (RARE), DR5 submotif (AID 2282934).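 On AC50: reporter responds to endogenous RAR alpha beta and gamma in HepG2 not RARA alone.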 Particulars: HepG2 Attagene cis-factorial RARE DR5 reporter, mRNA; actives raise or lower the signal. In outline:
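Transient MRTU transfection of HepG2; 24 h compound treatment; TriZol RNA, oligo(dT) RT, PCR, FAM labelling, capillary electrophoresis. Bidirectional fit vs DMSO. Endogenous TF activity at DR5 RARE.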

Test [9] has as its target Transcription factor E2F1 (Homo sapiens) (UniProt Q01094). The test is described as follows: ATG_E2F_CIS: Attagene CIS-FACTORIAL HepG2 Assay for human E2F Transcription Factor 1 (AID 2282935). The settings on record: HepG2 Attagene cis-reporter, E2F reporter RNA transcripts; actives raise or lower the signal. In outline: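 Total RNA from 24 h-treated, reporter-transfected HepG2 cells undergoes DNase I treatment, oligo(dT) reverse transcription, PCR and 6-FAM primer extension before capillary electrophoresis.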

Test [10] can be described thus: ATG_E_Box_CIS: Attagene CIS-FACTORIAL HepG2 Assay for human Enhancer Box (E-box) (AID 2282936). Particulars: HepG2 E-box cis-reporter transcription, actives raise or lower the signal. The essentials: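 DMSO served as negative control and baseline for bidirectional fitting. Human hepatoma HepG2 cells, transiently transfected with cis-reporter constructs, were dosed 24 h; reporter mRNA read by RT-PCR and capillary electrophoresis.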

A short description of test [11]: ATG_M_61_CIS: Attagene CIS-FACTORIAL HepG2 Assay for M61 Transcription Factor (Internal Marker) (AID 2282937). The settings on record: HepG2 Attagene CIS-FACTORIAL M61 internal marker reporter; actives raise or lower the signal. The essentials:
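HepG2 cells transiently transfected with multiplexed cis-promoter reporter units reporting endogenous transcription factor activity, measured 24 h after dosing. Reporter mRNA quantified by RT-PCR and capillary electrophoresis; bidirectional fit against DMSO baseline.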

Test [12] in a line: ATG_EGR_CIS: Attagene CIS-FACTORIAL HepG2 Assay for human Early Growth Response 1 (EGR1) (AID 2282938). The settings on record: HepG2 Attagene CIS-FACTORIAL EGR reporter mRNA; actives raise or lower the signal. In outline: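 HepG2 cells transiently transfected with cis-element-driven multiplexed reporter units, dosed for 24 h. EGR1-element reporter mRNA quantified by RT-PCR, 6-FAM labelling, HpaI digestion and capillary electrophoresis; bidirectional fit versus DMSO.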

A short description of test [13]: ATG_Ets_CIS: Attagene CIS-FACTORIAL HepG2 Assay for human Erythroblast Transformation Specific (ETS) (AID 2282941). The settings on record: HepG2 ETS cis-reporter transcription, actives raise or lower the signal. The essentials: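 Human HepG2 hepatoma cells were transiently transfected with promoter-driven reporter constructs and treated for 24 hours. Reporter transcripts were quantified by RT-PCR with fluorescent primer extension; bidirectional curve fitting used DMSO as reference.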

Test [14] deals with Hepatocyte nuclear factor 3-beta (Homo sapiens) (UniProt Q9Y261). The test is described as follows: ATG_FoxA2_CIS: Attagene CIS-FACTORIAL HepG2 Assay for human Forkhead box A2 (FOXA2) (AID 2282942). Particulars: HepG2 cis-reporter transcription factor activity, 24 h; actives raise or lower the signal. The essentials:
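HepG2 transiently transfected with a multiplexed cis-promoter reporter library read endogenous FOXA2 activity. After 24 h compound exposure, reporter mRNA was quantified by RT-PCR, HpaI digestion and capillary electrophoresis. Bidirectional fit against DMSO.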

The nature of test [15]: ATG_FoxO_CIS: Attagene CIS-FACTORIAL HepG2 Assay for human Forkhead box O (FoxO) (AID 2282943). The settings on record: HepG2 Attagene cis-reporter, FoxO element, mRNA; actives raise or lower the signal. The essentials:
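HepG2, transient MRTU transfection (cis element, endogenous TFs). Dose 24 h. TriZol RNA → oligo(dT) RT → PCR → 6-FAM primer extension → HpaI cut → CE. Gain/loss vs DMSO.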

A short description of test [16]: ATG_GATA_CIS: Attagene CIS-FACTORIAL HepG2 Assay for human GATA Binding Protein (AID 2282944). Particulars: HepG2 GATA cis-element reporter, Attagene multiplex mRNA; actives raise or lower the signal. The essentials:
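Measures endogenous transcription factor-driven reporter mRNA in HepG2 cells transiently carrying cis-regulated constructs. 24 h dosing; RNA via oligo(dT) reverse transcription, PCR, HpaI digestion, capillary electrophoresis; fitted relative to DMSO.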

Test [17] can be described thus: ATG_GLI_CIS: Attagene CIS-FACTORIAL HepG2 Assay for human Zinc Finger Protein GLI1 (AID 2282945). Particulars: HepG2, Attagene cis-factorial reporter mRNA, GLI element; actives raise or lower the signal. In outline:
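Bidirectional curve fits relative to DMSO, using reporter mRNA levels from RT-PCR plus capillary electrophoresis. Cells were HepG2 transiently carrying cis-regulated reporter constructs, harvested 24 h after dosing.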

Test [18] in a line: ATG_DR4_LXR_CIS: Attagene CIS-FACTORIAL HepG2 Assay for human Liver X Receptor (LXR), DR4 submotif (AID 2282929). Particulars: HepG2 Attagene DR4 cis-reporter, mRNA transcription; actives raise or lower the signal. In outline: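 HepG2 cells were transiently transfected with multiple cis-regulated reporter units and dosed for 24 hours. The DR4 reporter mRNA was quantified by RT-PCR, 6-FAM labelling and capillary electrophoresis. Bidirectional fits used DMSO as baseline.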

Test [19] can be described thus: ATG_M_19_CIS: Attagene CIS-FACTORIAL HepG2 Assay for M19 Transcription Factor (Internal Marker) (AID 2282939). Particulars: HepG2 Attagene CIS-FACTORIAL M19 internal marker reporter; actives raise or lower the signal. In outline:
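In this multiplexed cell assay, transiently transfected HepG2 reporter units report endogenous transcription-factor activity; after 24 hours of treatment, labelled reporter cDNA fragments are quantified by capillary electrophoresis and fitted bidirectionally against DMSO.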

The nature of test [20]: ATG_ERE_CIS: Attagene CIS-FACTORIAL HepG2 Assay for Estrogen Response Element (ERE) (AID 2282940). Particulars: HepG2 ERE cis-reporter, Attagene RNA transcript; actives raise or lower the signal. In outline: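 Measuring endogenous transcription factor output, the assay doses transfected HepG2 cells for 24 hours and quantifies reporter transcripts by fluorescent RT-PCR and capillary electrophoresis, with DMSO as baseline.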

Aryl hydrocarbon receptor (Homo sapiens), sequence (P35869 whole entry, looked up): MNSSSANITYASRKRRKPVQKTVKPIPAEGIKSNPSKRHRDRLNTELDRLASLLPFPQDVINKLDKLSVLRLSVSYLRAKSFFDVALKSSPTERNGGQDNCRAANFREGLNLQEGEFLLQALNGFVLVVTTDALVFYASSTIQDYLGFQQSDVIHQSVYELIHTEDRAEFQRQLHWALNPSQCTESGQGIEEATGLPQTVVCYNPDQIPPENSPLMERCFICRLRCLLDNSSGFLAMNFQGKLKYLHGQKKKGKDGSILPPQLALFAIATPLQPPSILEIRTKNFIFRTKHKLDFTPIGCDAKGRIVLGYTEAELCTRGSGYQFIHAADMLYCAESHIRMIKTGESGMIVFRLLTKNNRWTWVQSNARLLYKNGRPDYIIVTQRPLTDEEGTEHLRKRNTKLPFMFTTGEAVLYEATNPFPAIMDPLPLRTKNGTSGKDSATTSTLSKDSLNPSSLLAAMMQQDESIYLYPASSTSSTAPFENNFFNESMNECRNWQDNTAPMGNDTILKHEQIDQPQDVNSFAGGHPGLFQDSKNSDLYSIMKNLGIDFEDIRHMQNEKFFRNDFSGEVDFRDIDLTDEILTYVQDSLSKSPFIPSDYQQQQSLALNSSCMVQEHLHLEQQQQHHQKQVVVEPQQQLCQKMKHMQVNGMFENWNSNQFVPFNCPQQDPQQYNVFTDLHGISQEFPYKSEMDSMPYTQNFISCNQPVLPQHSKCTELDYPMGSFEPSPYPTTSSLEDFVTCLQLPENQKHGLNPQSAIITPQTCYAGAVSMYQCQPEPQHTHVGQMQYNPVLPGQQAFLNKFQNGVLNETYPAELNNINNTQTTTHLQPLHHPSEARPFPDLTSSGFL
Transcription factor E2F1 (Homo sapiens), sequence (Q01094 whole entry, looked up): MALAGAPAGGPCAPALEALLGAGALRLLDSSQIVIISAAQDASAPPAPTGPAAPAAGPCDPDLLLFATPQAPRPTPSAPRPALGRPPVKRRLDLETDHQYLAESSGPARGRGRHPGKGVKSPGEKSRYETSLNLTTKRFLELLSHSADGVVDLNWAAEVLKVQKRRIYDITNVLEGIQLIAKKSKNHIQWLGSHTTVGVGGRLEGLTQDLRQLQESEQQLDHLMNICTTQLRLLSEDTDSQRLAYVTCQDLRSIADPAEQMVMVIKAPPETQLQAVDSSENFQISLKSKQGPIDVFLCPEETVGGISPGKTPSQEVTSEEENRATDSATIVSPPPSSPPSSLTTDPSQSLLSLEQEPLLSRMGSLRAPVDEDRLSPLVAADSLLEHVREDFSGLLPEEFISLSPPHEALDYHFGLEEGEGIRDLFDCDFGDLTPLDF
Retinoic acid receptor alpha (Homo sapiens), sequence (P10276 whole entry, looked up): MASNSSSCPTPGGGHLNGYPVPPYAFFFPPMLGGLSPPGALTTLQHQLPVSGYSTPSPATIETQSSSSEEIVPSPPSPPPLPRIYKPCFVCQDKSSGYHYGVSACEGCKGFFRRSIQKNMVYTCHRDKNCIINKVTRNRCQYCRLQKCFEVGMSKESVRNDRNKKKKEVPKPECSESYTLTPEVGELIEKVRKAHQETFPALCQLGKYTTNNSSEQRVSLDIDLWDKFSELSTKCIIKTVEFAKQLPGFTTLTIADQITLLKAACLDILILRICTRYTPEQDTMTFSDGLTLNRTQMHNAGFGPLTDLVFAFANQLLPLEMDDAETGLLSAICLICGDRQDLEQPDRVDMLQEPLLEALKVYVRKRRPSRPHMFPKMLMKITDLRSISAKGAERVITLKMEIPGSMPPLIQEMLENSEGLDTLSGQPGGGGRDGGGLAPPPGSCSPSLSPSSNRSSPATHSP
CCAAT/enhancer-binding protein beta (Homo sapiens), sequence (P17676 whole entry, looked up): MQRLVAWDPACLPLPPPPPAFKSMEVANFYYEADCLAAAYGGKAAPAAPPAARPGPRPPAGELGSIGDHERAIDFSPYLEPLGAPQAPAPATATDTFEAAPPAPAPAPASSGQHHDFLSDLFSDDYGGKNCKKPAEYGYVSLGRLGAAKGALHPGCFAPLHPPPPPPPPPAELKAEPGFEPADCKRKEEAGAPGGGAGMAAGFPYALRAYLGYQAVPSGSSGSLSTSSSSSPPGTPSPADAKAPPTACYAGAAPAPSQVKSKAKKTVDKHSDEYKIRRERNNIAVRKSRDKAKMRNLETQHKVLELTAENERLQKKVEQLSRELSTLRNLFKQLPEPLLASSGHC
Hepatocyte nuclear factor 3-beta (Homo sapiens), sequence (Q9Y261 whole entry, looked up): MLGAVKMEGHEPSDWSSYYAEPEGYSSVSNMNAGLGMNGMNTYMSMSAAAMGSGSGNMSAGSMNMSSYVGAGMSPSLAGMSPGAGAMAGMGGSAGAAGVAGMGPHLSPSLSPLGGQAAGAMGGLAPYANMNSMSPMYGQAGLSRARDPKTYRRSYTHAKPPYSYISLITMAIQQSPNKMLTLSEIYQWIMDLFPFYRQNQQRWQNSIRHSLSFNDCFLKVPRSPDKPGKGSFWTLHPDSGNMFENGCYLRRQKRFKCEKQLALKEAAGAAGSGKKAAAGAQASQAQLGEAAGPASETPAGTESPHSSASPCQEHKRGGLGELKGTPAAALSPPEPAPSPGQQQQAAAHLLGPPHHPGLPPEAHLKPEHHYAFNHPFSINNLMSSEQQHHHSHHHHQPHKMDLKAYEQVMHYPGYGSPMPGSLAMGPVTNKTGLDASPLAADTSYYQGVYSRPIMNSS

In the case of `CCCCOC(=O)c1ccccc1C(=O)OCc1ccccc1`, the compound was classed as inactive in [1], in test [2], in [3], in test [4], in test [5] and in test [6]. The compound was classed as inactive in test [7], in [8], in test [9], in test [10], in test [11] and in [12]. Moreover, the outcome in test [13], in [14], in test [15], in [16] and in [17] was inactive.

For `O=C(O)C1C2CCC(O2)C1C(=O)O` (stereo unspecified), the AC50 was 80.7 µM (active) in test [1], 59 µM (active) in test [5], 75.4 µM (active) in test [8] and 100 µM (active) in [17]. Besides, the outcome in test [2], in test [18], in test [6], in [7], in test [10] and in test [11] was inactive. Also, the compound was called inactive in test [12], in test [13], in test [14], in test [15] and in test [16].

On to `Nc1ccc([N+](=O)[O-])cc1`, for which the compound was classed as inactive in test [1], in test [2], in [18], in test [5], in test [6] and in test [7]. Moreover, the call in test [9], in [10], in test [11], in test [12], in test [19] and in test [13] was inactive. Further, the result in test [14], in [15], in test [16] and in test [17] was inactive.

Take `Cc1ccc(N)c(N)c1`: the call in test [1], in test [2], in test [18], in test [6], in test [7] and in test [8] was inactive. In addition, the compound was classed as inactive in test [9], in test [10], in [11], in test [13], in test [14] and in test [15]. Also, the compound was called inactive in [16] and in test [17]. Also, the AC50 in test [5] was 27.5 µM (active); in test [12], 28.3 µM (active).

For `Brc1ccc(Oc2ccccc2)cc1`, the compound was called inactive in test [1], in [2], in test [4], in test [5], in [6] and in [7]. Besides, the result in [10], in [11], in [12], in [13], in [14] and in test [15] was inactive. Further, the outcome in [16] and in test [17] was inactive. The AC50 in test [20] was 50.8 µM (active).

Turning to `COP(=S)(OC)SCN1C(=O)c2ccccc2C1=O`, the result in test [1], in test [2], in test [18], in [4], in test [5] and in test [6] was inactive. The compound was classed as inactive in [7], in test [10], in test [11], in test [12], in [19] and in test [13]. The compound was classed as inactive in test [14], in test [15], in test [16] and in test [17].

Consider `CCCSC(=O)N(CCC)CCC`, for which the call in test [1], in test [2], in test [18], in test [4], in test [5] and in test [6] was inactive. In addition, the compound was called inactive in [7], in test [10], in [11], in [12], in test [13] and in [14]. In addition, the call in test [15], in [16] and in [17] was inactive.

For the compound `c1ccc(N=Nc2ccccc2)cc1`, the compound was classed as inactive in test [1], in [2], in test [5], in [6], in test [7] and in test [8]. For the same compound, the outcome in [10], in [11], in test [12], in test [13], in test [14] and in test [15] was inactive. In addition, the outcome in test [16] and in [17] was inactive. Besides, the AC50 in test [18] is 100 µM (active); in test [4], 125 µM (active).

What is called AC50 is the midpoint of the concentration-response curve, whichever way the signal moves.
